Data as given in PubChem BioAssay AID504333 (National Center for Advancing Translational Sciences (NCATS), 2011).
Values joined by “and” are separate entries in the source; they are usually repeats but may differ in a detail not shown here. Equal values may be shown once. The campaign covered roughly 360,000 compounds. About 16,000 (4.4%) were called active. A call without a number means that no potency is given here. Not shown: some 9% with an inconclusive outcome. Calls follow the shape of the dose curve; as a rule, active = well fitted inhibition curve with a large enough effect; inconclusive = small, poorly fitted or top-dose-only effect; inactive = no such curve, though single readings can be large or run the other way. Only a selection was taken, and actives are over-represented in it overall.

target: Bromodomain adjacent to zinc finger domain protein 2B (Homo sapiens) (UniProt Q9UIF8); assay: qHTS Assay for Inhibitors of BAZ2B; conditions: AlphaScreen BAZ2B-H3K14Ac peptide displacement; series mostly up to 114 µM; also: nearly all actives have a fitted effect of over 60% in size
Sequence (Q9UIF8 whole entry, looked up, the tested form may be a part): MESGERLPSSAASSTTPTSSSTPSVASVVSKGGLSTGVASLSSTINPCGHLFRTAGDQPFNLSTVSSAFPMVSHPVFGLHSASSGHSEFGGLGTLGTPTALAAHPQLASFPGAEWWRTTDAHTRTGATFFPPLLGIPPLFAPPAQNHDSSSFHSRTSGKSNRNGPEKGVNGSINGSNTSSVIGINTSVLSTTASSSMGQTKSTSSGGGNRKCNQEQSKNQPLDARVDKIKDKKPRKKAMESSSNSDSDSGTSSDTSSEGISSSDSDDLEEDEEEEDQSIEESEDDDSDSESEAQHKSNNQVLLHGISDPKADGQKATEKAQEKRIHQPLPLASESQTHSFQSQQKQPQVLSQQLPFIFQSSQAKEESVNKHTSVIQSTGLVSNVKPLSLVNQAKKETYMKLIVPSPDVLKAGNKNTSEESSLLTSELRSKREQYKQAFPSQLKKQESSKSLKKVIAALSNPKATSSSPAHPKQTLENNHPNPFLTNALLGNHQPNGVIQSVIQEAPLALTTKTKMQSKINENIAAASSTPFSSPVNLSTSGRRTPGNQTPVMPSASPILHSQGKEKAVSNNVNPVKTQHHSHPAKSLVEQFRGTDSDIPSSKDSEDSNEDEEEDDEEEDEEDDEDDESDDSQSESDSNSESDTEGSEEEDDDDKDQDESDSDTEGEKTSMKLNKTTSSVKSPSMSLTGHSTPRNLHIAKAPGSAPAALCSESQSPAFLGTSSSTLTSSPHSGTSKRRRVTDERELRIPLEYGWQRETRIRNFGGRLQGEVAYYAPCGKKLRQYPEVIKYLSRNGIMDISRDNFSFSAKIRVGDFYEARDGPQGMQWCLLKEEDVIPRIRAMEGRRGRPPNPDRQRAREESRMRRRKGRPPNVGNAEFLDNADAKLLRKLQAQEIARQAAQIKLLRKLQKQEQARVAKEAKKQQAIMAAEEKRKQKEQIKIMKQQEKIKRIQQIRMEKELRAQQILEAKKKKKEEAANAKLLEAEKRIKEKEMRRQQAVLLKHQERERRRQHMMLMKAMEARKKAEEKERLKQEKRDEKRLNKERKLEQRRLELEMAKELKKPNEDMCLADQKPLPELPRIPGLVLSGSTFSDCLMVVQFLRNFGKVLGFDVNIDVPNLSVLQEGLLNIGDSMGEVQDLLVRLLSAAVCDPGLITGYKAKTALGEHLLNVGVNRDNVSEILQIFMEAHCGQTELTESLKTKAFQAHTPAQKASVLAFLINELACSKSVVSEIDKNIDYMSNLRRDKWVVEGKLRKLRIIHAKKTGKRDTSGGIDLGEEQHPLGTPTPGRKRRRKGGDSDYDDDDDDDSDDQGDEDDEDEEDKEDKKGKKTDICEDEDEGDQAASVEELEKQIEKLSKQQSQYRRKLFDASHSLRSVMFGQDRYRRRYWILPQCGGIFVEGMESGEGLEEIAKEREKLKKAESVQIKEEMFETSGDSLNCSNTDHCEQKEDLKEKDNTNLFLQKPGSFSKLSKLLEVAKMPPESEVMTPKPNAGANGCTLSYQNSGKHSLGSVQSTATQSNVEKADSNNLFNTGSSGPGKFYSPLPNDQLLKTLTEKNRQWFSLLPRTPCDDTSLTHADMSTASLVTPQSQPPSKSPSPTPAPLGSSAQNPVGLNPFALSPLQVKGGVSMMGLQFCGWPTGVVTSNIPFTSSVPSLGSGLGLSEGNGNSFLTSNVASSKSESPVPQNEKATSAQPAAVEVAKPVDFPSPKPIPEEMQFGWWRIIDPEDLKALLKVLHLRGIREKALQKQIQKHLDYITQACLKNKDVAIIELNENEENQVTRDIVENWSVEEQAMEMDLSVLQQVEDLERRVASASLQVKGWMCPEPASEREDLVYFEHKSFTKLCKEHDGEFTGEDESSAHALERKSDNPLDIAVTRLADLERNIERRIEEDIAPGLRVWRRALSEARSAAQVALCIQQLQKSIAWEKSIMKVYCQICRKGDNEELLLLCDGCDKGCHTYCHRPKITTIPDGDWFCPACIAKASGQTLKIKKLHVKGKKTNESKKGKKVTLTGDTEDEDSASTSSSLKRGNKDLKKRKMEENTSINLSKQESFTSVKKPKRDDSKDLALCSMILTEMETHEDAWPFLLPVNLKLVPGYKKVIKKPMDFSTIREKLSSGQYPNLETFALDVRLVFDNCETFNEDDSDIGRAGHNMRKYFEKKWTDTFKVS
From the text: BAZ2B (bromodomain adjacent to zinc finger domain, 2B) belongs to a family of ubiquitously expressed bromodomain containing proteins, which biological function has not yet been elucidated. […] The interaction of BAZ2B with ISWI mediated by the BAZ1 motif has recently been described. […] The protocol is based on the AlphaScreen (PerkinElmer) displacement assay developed by NCGC [5], but uses the peptide ligand Biot-H3K14Ac, a high affinity binding partner for BAZ2B, in an AlphaScreen format. Although AlphaScreen has significant advantages with its utility in a variety of epigenetic target assays, the primary screening data provided in this deposition should be used with caution due to the prevalence of screening artifacts. The top compound concentration tested was 110uM in this assay, which increases number of actives and potential artifacts. An AlphaScreen counterscreen is highly recommended to be run against any putative actives to eliminate non-specific artifacts. Alternatively, one can use other AlphaScreen assays in PubChem to filter out promiscuous hits. Eberharter, A. et al. ACF1 improves the effectiveness of nucleosome mobilization by ISWI through PHD-histone contacts. The EMBO journal 23, 4029-4039. 2004. PMID: 15457208 [2] Jones, M.H. et al. A novel family of bromodomain genes. Genomics 63, 40-45. 2000. PMID: 10662543 [3] Yasgar, et al. Compound Management for Quantitative High-Throughput Screening. JALA. 2008 Apr;13(2):79-89. PMID: 18496600 [4] Inglese, et al. Quantitative high-throughput screening: a titration-based approach that efficiently identifies biological activities in large chemical libraries. Proc Natl Acad Sci. 1;103(31):11473-8. 2006. PMID: 16864780 [5] Quinn et al. A chemiluminescence-based method for identification of histone lysine methyltransferase inhibitors. Mol Biosyst 6(5): 782-8. 2010. PMID: 20567762 [6] Baell,Holloway. New substructure filters for removal of pan assay interference compounds (PAINS) from screening libraries and for their exclusion in bioassays. J Med Chem. 53(7):2719-40. 2010. PMID: 20131845 NIH Molecular Libraries Probe Production Network [MLPCN] NIH Chemical Genomics Center [NCGC] Structural Genomics Consortium (SGC) NIH Grant: 5U54 MH084681-02
To each well of a 1,536w plate, 2ul of BAZ2B protein (final 50nM) and 1ul biotinylated histone peptide acetylated at Lys14 [b-H3(5-23)K14Ac] (final 50nM) were added in 1x PBS buffer, pH 7.4, containing 0.01% Tween-20, using a nanoliter dispenser. Formation of a protein-peptide complex proceeded at room temperature for 30 min. A Kalypsys pin-tool was employed to transfer 23 nL of library compound solution in DMSO to each well. Following a 30 min incubation of the protein-peptide complex with compounds at room temperature, a mixture of 40 ug/mL each streptavidin-coated donor and nickel chelate acceptor AlphaScreen beads (final 10 ug/mL) were added in a 1ul dispense for a final volume of 4ul. A brief centrifugation followed (1000rpm, 1 min) and were then incubated protected from the light for 20 min at room temperature. Plates were read on an EnVision multilabel plate reader using the 1,536 plate HTS AlphaScreen aperture (excitation time 80 ms, measurement time 240 ms).
Potency is read from the fitted curve at half-maximal effect.

Compound | Potency
COc1ccccc1NC(=O)CN(c1ccccc1OC)S(=O)(=O)c1ccccc1 | inactive
COc1ccccc1OCCOc1ccc(/C=C2\C(=N)N3N=C(C)SC3=NC2=O)cc1 | inactive
O=c1cc2nc(-c3ccccc3)nc(SCCOc3ccc(Cl)cc3)n2[nH]1 | 50.1 µM (active)
COc1cc(Cl)c(S(=O)(=O)N2CCN(Cc3ccc4c(c3)OCO4)CC2)cc1Cl | inactive
O=C(Nc1ccccc1Cl)N1CCC(CN2CCCC2)CC1 | inactive
Cc1cc(=O)c2cc(C(=O)Nc3cccc(C)c3C)ccc2[nH]1 | inactive
COc1ccc2c(C)c(CCC(=O)NCc3ccc(OC)c(OC)c3)c(=O)oc2c1 | inactive
CCOC(=O)c1ccc(NC2=CC(c3ccc(OCC)cc3)N(c3ccc(C(=O)OCC)cc3)C2=O)cc1 (stereo not drawn) | inactive
CCOCCCNC(=O)c1c(NC(=O)Cc2coc3ccc(C)cc23)sc2c1CCC2 | inactive
Cc1ccc(S(=O)(=O)N2CCN(Cc3cccc(C)c3O)CC2)cc1 | inactive
CN(C)CCCn1c(SCc2ccc(Cl)cc2)nnc1-c1ccncc1 | 56.2 µM (active)
Cc1c(CNC(C)c2ccccc2)c(C(=O)O)c(C)n1Cc1c(F)cccc1Cl (stereo not drawn) | inactive
CCN1CCN(c2cc(C)c3cc(NC(=O)c4cc(Cl)ccc4OC)ccc3n2)CC1 | inactive
COc1cccc(-n2c(=S)sc3c(=O)n(-c4ccccc4C)c(SCC(=O)O)nc32)c1 | inactive
CCn1c2c(c(=O)n3ncc(C(=O)N4CCN(c5ccccc5)CC4)c13)CN(Cc1ccc(OC)cc1)CC2 | inactive
COc1cc(/C=C2\C(=N)N3N=C(CC(=O)N4CCOCC4)SC3=NC2=O)cc(OC)c1OC | inactive
Oc1ccccc1-c1nc(/C=C/c2ccc(F)cc2)no1 | inactive
CCOC(=O)c1c(S(=O)(=O)NCC(=O)Nc2ccc(Cl)c(C(F)(F)F)c2)c(C)n(C)c1C | inactive
O=C(c1cc2c(s1)CCC2)N1CCN(c2ccccc2)CC1 | 56.2 µM (active)
Cc1ccc(CN2CCCn3nc(C(=O)NCc4ccccc4Cl)cc3C2=O)cc1 | inactive
O=C(NC1CC(=O)N(c2ccc(F)cc2)C1)C1CCCCC1 (stereo not drawn) | inactive
CCCCCC(=O)Nc1ccc(S(=O)(=O)Nc2ccc(Cl)nn2)cc1 | inactive
CC(C)c1ccc2oc(-c3cc(NC(=O)c4cccs4)ccc3Cl)nc2c1 | inactive
CCOc1ccc(C2C(C#N)=C(N)N(N(C)C)C3=C2C(=O)CCC3)cc1 (stereo not drawn) | inactive
Cc1c(C)c(C)c2[nH]c(=S)[nH]c2c1C | inactive

Compound | Potency
COc1ccccc1N1CCN(S(=O)(=O)CCNC(=O)COc2ccc(F)cc2)CC1 | inactive
CCOc1cc(/C=C2\C(=N)N3N=C(C)SC3=NC2=O)ccc1OCCOc1ccccc1 | inactive
O=S(=O)(c1cccs1)N1CCN(Cc2ccccc2)CC1 | inactive
COc1ccccc1CN1CCN(C(c2ccccc2)c2ccccc2)CC1 | 79.4 µM (active)
COc1ccc(C2C(C#N)=C(N)Oc3n[nH]c(C)c32)cc1CN1CCN(c2ccc(F)cc2)CC1 (stereo not drawn) | 50.1 µM (active)
O=C(CNC(=O)c1ccc2ccccc2c1)Nc1ncccc1O | 50.1 µM (active)
CCN(CC)c1ccc(NS(=O)(=O)c2cc(-c3cc(C)no3)ccc2C)c(C)c1 | 11.2 µM (active)
O=C1CC(c2nnc(Cc3ccc(Cl)cc3)o2)CN1c1ccccc1 (stereo not drawn) | inactive
COc1ccc(N2CCN(C(=O)c3ccc4c(Cl)c5c(nc4c3)CCCC5)CC2)cc1 | inactive
COc1ccc(OCCCCN2CCC(C)CC2)cc1 | 79.4 µM (active)
Cc1ccc(C)n1-c1nnc(N2CCC(C(=O)NCc3ccccc3Cl)CC2)s1 | inactive
CCn1c(CN2CCC(C)CC2)nc2cc(NC(=O)c3ccccc3[N+](=O)[O-])ccc21 | inactive
CCCCN1C(=O)/C(=C/C=C2/C=Cc3ccccc3N2CC)SC1=S | inactive
Cn1c(=O)n(Cc2c(F)cccc2Cl)c(=O)c2c1nc1n2CCN1c1ccc(F)cc1 | inactive
O=C1c2ccccc2C(=O)C1c1ccccc1F | inactive
CCOc1ccc(-n2c(O)c(/C=N/Nc3nc(C)cc(C)n3)c3ccccc3c2=O)cc1 | inactive
Oc1cc2c(cc1O)CN(C(=S)NCCc1ccc(Cl)cc1)CCC2 | 44.7 µM (active)
O=C(CC1N=C2c3ccccc3N=C(SCc3ccc(F)cc3)N2C1=O)NCc1cccs1 (stereo not drawn) | inactive
CCS(=O)(=O)N1CCc2cc(C(=O)NCc3ccc(C)cc3)ccc21 | inactive
Cc1cccc(C)c1NC(=O)CNC(=O)c1ccc2c(c1)OCCO2 | inactive
O=C(CCCOc1ccccc1)Nc1cccc(C(=O)O)c1 | inactive
Cc1ccc(CN2C(=O)N/C(=C/c3cc(C)n(-c4ccccn4)c3C)C2=O)cc1 | inactive
Cc1cc2nc(C)n(CCCNC(=O)Nc3ccccc3)c2cc1C | inactive
Oc1ccccc1N1CCN(C(=S)NCc2ccccc2)CC1 | inactive
Cc1cccc(C(=O)N2CCc3cc(CNC(=O)Cc4ccc(F)cc4)ccc32)c1 | inactive

Compound | Potency
Cc1cccc(N2CCN(C(=O)/C=C/c3ccco3)CC2)c1C | 50.1 µM (active)
Cc1ccccc1CSc1nc2c([nH]c3ccccc32)c(=O)n1C | inactive
Cc1cccc(NC(=O)Cn2nc(-c3ccc(Cl)cc3)c3ccccc3c2=O)c1 | inactive
COc1ccc(OCCCC(=O)Oc2ccc(OC)cc2)cc1 | inactive
CCCNc1ncnc2c1c(-c1ccccc1)cn2-c1ccc(OCC)cc1 | inactive
Cc1ccc(CNC(=O)CCc2c(C)nc3nc(CNC(=O)OC(C)(C)C)nn3c2C)cc1 | inactive
CCCCn1c(=O)c(CCC(=O)OCC(=O)Nc2ccc(C)c(Cl)c2)nc2ccccc21 | inactive
COCCCNC(=O)c1ccc(NC(=O)c2nsc3ccccc23)cc1 | inactive
O=[N+]([O-])c1cc(C(F)(F)F)ccc1NCCc1ccncc1 | inactive
COc1ccccc1-c1cc(C(F)(F)F)nc(S(=O)(=O)CCCC(=O)Nc2ccc(F)cc2F)n1 | inactive
Cc1ccc(Cn2c(C)c3cnn(CC(=O)NCc4ccccc4)c(=O)c3c2C)cc1 | inactive
O=C(Nc1ccc(-n2ccnc2P(=O)(O)c2ccccc2)cc1)c1ccccc1Br | 44.7 µM (active)
O=C(CN1C(=O)COc2ccccc21)Nc1ccc(F)cc1 | 28.2 µM (active)
Cc1cc(/C=C2/SC(=O)N(CC(=O)OC(C)C)C2=O)c(C)n1C | inactive
CCOc1ccc(-n2c(O)c(/C=N/c3ccnn3Cc3ccncc3)c3ccccc3c2=O)cc1 | inactive
Cc1cccc(-n2c(N)c(C(=O)N3CCN(C)CC3)sc2=S)c1 | inactive
CN(C)CCCn1c(-c2ccc(Cl)cc2)csc1=Nc1ccccc1 | 12.6 µM (active)
COc1ccccc1-c1nnc(C2CCN(C(=O)c3ccc(Cl)cc3)CC2)o1 | inactive
O=C(Nc1ccc(C(=O)O)c(O)c1)c1ccccc1 | inactive
O=C(NCCc1csc(-c2ccc(C(F)(F)F)cc2)n1)C(=O)Nc1ccc(F)c(Cl)c1 | inactive
c1ccc(-c2ccc(OCCN3CCOCC3)cc2)cc1 | inactive
CC(C)(C)C(=O)OCc1nc(-c2ccc(O)c(O)c2)cs1 | 56.2 µM (active)
CCOC(=O)C1CCCN(S(=O)(=O)c2cc(-c3cc(C)no3)ccc2OC)C1 (stereo not drawn) | inactive
COc1ccc(C(=O)COC(=O)c2ccc([N+](=O)[O-])s2)cc1OC | inactive
CCCCN(C)CCNC(=O)CSCc1ccc(C)cc1 | 50.1 µM (active)

Compound | Potency
Cc1nn(C(C)C(=O)Nc2ccc(C(C)C)cc2)c(=O)c2c1sc1ccccc12 (stereo not drawn) | inactive
O=C(CC(NCc1cccnc1)C(=O)O)Nc1ccc(O)cc1 (stereo not drawn) | inactive
O=c1[nH]c(=S)[nH]c2[nH]c(=S)[nH]c12 | 28.2 µM (active) and 22.4 µM (active)
Cc1ccc(C)c(Cn2c(=O)n(CCC(=O)NCc3ccc4c(c3)OCO4)c(=O)c3sccc32)c1 | inactive
O=C(c1cncc(Br)c1)N1CCN(c2ccc([N+](=O)[O-])cc2)CC1 | inactive
O=C(CSc1nc2ccccc2nc1Cc1ccccc1)N1CCCCC1 | inactive
CCc1ccc(NC(=O)c2cc(S(=O)(=O)NC3CCCCCC3)ccc2F)cc1 | inactive
Cc1cc(Nc2ccccc2)n(C(=O)c2ccc(N)cc2)n1 | inactive
Cn1c(COc2ccccc2C(C)(C)C)nc2ccccc21 | inactive
Cc1ccc(NC(=O)CSc2nc3ccccc3c3nc(CCn4cncc4C)nn23)cc1F | inactive
CC(C)(C)c1ccc(Oc2ccc(N)cc2)cc1 | 39.8 µM (active)
CCCCC(=O)OC1=CN(Cc2ccccc2)S(=O)(=O)c2ccccc21 | inactive
CCC(=O)N1c2ccccc2CC1C(=O)N1CCN(c2ccccc2)CC1 (stereo not drawn) | inactive
Oc1ccc(N=Cc2sc3ccccc3c2Cl)cc1 | 31.6 µM (active)
CCOc1ccccc1CNC(=O)c1cnc2c(-c3ccc(OCC)c(OCC)c3)c(C)nn2c1C | inactive
Cc1oc(-c2ccccc2F)nc1CN1CCC(C(=O)NCCc2ccc(Cl)cc2)CC1 | inactive
COc1cc(OC)cc(C(=O)NC(=S)N2CCN(c3ccc(C(F)(F)F)cc3[N+](=O)[O-])CC2)c1 | inactive
CCOc1ccccc1CNS(=O)(=O)c1cc(-c2cc(C)no2)ccc1C | inactive
O=C(CNCc1ccco1)Nc1cc(S(=O)(=O)N2CCOCC2)ccc1N1CCCC1 | 50.1 µM (active)
COc1ccccc1-n1c(C)nc2cc(C(=O)NCc3ccc4c(c3)OCO4)ccc21 | inactive
COc1cccc(N2CC(C(=O)Nc3c(C)cccc3C)CC2=O)c1 (stereo not drawn) | inactive
Cc1cc(C)cc(-n2c(SCC(=O)NCC3CCCO3)nc3c([nH]c4ccccc43)c2=O)c1 (stereo not drawn) | inactive
CCOc1ccc(OCC)c(NS(=O)(=O)c2ccc3[nH]c(=O)ccc3c2)c1 | inactive
